Inconclusive results are not listed. The source made the active and inactive calls. Unless noted, calls follow the shape of the dose curve; as a rule, active = well fitted curve in the direction sought with a large enough effect in the repeat runs; inconclusive = weak or mixed curves; inactive = flat fitted curve, though single readings scatter.
Experiments:
[1] = qHTS assay to test for compound auto fluorescence at 535 nm (green) in HEK293 cells (AID 720680)
[2] = qHTS assay to test for compound auto fluorescence at 460 nm (blue) in HEK293 cell free culture (AID 720681); also: potency is read from the fitted curve at half-maximal effect
Outline: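 Blue fluorescence (Ex 405/Em 460 nm, triamterene-equivalent) was read immediately after pin transfer of compound or DMSO into medium (DMEM, 10% FBS) without cells.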

[3] = qHTS assay to test for compound auto fluorescence at 535 nm (green) in HEK293 cell free culture (AID 720682)
Outline: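 Read-out: 485/535 nm fluorescence intensity, calibrated against fluorescein. Medium only (DMEM + 10% FBS, no cells); test compound or DMSO vehicle added by pintool before plate reading.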

[4] = qHTS assay to test for compound auto fluorescence at 590 nm (red) in HEK293 cell free culture (AID 720683)
Outline: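 Red-channel autofluorescence of compounds in culture medium (DMEM, 10% FBS), no cells, measured at 540/590 nm. Rose Bengal sodium is the reference fluorophore for equivalence.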

[5] = qHTS assay to test for compound auto fluorescence at 590 nm (red) in HepG2 cell free culture (AID 720684)
Outline: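 Steps: dispense MEM/10% FBS medium, no cells; pin compound or DMSO vehicle; read red channel, Ex/Em 540/590 nm. Output given as Rose Bengal sodium equivalents.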

[6] = qHTS assay to test for compound auto fluorescence at 460 nm (blue) in HepG2 cell free culture (AID 720685); also: potency is read from the fitted curve at half-maximal effect
Outline: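 Compound (23 nL) or DMSO pinned into cell-free MEM with 10% FBS; blue fluorescence read at 405/460 nm excitation/emission, expressed as auto-fluorescence equivalency to triamterene.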

[7] = qHTS assay to test for compound auto fluorescence at 535 nm (green) in HepG2 cell free culture (AID 720686)
[8] = qHTS assay to test for compound auto fluorescence at 460 nm (blue) in HepG2 cells (AID 720687); also: potency is read from the fitted curve at half-maximal effect
Outline: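 Blue-channel autofluorescence (Ex/Em 405/460 nm, triamterene-equivalent) was measured after 1 hr compound exposure at 37 C, 5% CO2. Cells were HepG2, plated overnight at 37 C in MEM plus 10% FBS.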

[9] = target: Glucocorticoid receptor (Homo sapiens) (UniProt P04150); assay: qHTS assay to identify small molecule agonists of the glucocorticoid receptor (GR) signaling pathway (AID 720691; active = well fitted activation curve with a large enough effect in the signal ratio in the repeat runs, not every such curve was filed as active; the % refers to the signal ratio; also: potency is read from the fitted curve at half-maximal effect)
Outline: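 Agonist mode in a HeLa line carrying a GRE-controlled beta-lactamase reporter. Compounds act for 18 h at 37 C before a 2 h room-temperature FRET substrate step and fluorescence reading.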

[10] = target: Glucocorticoid receptor (Homo sapiens) (UniProt P04150); assay: qHTS assay to identify small molecule antagonists of the glucocorticoid receptor (GR) signaling pathway (AID 720692; active = well fitted inhibition curve with a large enough effect in the signal ratio in the repeat runs, not every such curve was filed as active; the % refers to the signal ratio; also: potency is read from the fitted curve at half-maximal effect)
Outline: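 Cells plated, rested 4 h at 37 C/5% CO2; compounds in DMSO pin-transferred; dexamethasone added to 5 nM final; 18 h at 37 C; B/G FRET substrate added, 2 h room temperature; fluorescence measured.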
% is scaled to controls: 0 for no effect and ±100 for the full control effect; tags tell the direction and shape of the fitted curve or compound fluorescence and quenching.

Chain of Glucocorticoid receptor (Homo sapiens) (P04150 whole entry, looked up): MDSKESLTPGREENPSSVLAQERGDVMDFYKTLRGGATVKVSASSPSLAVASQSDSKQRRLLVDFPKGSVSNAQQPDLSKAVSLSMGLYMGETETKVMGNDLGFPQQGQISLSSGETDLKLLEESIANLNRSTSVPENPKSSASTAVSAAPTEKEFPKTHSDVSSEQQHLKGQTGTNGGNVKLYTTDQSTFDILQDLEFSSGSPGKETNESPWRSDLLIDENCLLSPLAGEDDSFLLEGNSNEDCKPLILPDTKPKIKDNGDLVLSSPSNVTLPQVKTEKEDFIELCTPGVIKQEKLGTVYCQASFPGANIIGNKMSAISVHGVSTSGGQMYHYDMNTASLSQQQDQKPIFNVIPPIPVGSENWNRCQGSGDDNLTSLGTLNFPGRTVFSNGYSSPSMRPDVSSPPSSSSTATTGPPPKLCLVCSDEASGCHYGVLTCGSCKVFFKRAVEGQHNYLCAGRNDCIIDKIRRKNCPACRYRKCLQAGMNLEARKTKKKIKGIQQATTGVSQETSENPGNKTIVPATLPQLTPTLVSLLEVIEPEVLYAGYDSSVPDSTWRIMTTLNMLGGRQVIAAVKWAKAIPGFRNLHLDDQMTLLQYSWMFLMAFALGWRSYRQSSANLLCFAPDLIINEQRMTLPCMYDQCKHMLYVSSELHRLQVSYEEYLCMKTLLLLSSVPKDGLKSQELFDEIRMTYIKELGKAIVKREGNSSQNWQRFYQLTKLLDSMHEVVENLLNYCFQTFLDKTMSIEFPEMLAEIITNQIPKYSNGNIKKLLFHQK

Clc1ccc(C(Cl)(Cl)Cl)c(Cl)c1
inactive: outcome [1] | Potency [2] | outcome [3] | outcome [4] | outcome [5] | Potency [6] | outcome [7] | Potency [8]

CN(C)C(=S)S
inactive: outcome [1] | Potency [2] | outcome [3] | outcome [4] | outcome [5] | Potency [6] | outcome [7] | Potency [8]

CCN(CC)C(=S)[S-].CCN(CC)C(=S)[S-].[Zn+2]
inactive: outcome [1] | Potency [2] | outcome [3] | outcome [4] | outcome [5] | Potency [6] | outcome [7] | Potency [8]

C=CC(=O)OCC(COC(=O)C=C)(COC(=O)C=C)COC(=O)C=C
inactive: outcome [1] | Potency [2] | outcome [3] | outcome [4] | outcome [5] | Potency [6] | outcome [7] | Potency [8]

OC(c1ccc(Cl)cc1)(c1ccc(Cl)cc1)C(Cl)(Cl)Cl
inactive: outcome [1] | Potency [2] | outcome [3] | outcome [4] | outcome [5] | Potency [6] | outcome [7] | Potency [8]

COc1ccc(N)cc1N
inactive: outcome [1] | Potency [2] | outcome [3] | outcome [4] | outcome [5] | Potency [6] | outcome [7] | Potency [8] | Potency [9]

O=c1oc2ccccc2c(O)c1Cc1c(O)c2ccccc2oc1=O
inactive: fluorescence, % of fluorescein [1] 0.155% [at 18.6 µM] | fluorescence, % of fluorescent control [2] 0.0571% [at 18.6 µM] | activity change [3] 0.109% [at 18.6 µM] | fluorescence, % of fluorescent control [4] 0.108% [at 18.6 µM] | fluorescence, % of Rose Bengal [5] 0.445% [at 18.6 µM] | fluorescence, % of fluorescent control [6] -0.0804% [at 18.6 µM] | fluorescence, % of fluorescein control [7] 0.114% [at 18.6 µM] | fluorescence, % of fluorescent control [8] 0.0049% [at 18.6 µM]

O=[N+]([O-])c1ccc2ccc3cccc4ccc1c2c34
inactive: outcome [1] | Potency [2] | outcome [3] | outcome [4] | outcome [5] | Potency [6] | outcome [7] | Potency [8]

ClC1=C(Cl)C2(Cl)C3C(Cl)C(Cl)CC3C1(Cl)C2(Cl)Cl (configuration not stated)
inactive: outcome [1] | Potency [2] | outcome [3] | outcome [4] | outcome [5] | Potency [6] | outcome [7] | Potency [8]

O=[N+]([O-])c1c2ccccc2cc2ccccc12
inactive: outcome [1] | Potency [2] | outcome [3] | outcome [4] | outcome [5] | Potency [6] | outcome [7] | Potency [8] | Potency [9]

CC(=O)[O-].CC(=O)[O-].[Hg+2]
inactive: outcome [1] | Potency [2] | outcome [3] | outcome [4] | outcome [5] | Potency [6] | outcome [7] | Potency [8]

[CH3][Hg][Cl]
inactive: outcome [1] | Potency [2] | outcome [3] | outcome [4] | outcome [5] | Potency [6] | outcome [7] | Potency [8]

CC1(C)[C@H](C(=O)O[C@H](C#N)c2cccc(Oc3ccccc3)c2)[C@@H]1/C=C(\Cl)C(F)(F)F
inactive: outcome [1] | Potency [2] | outcome [3] | outcome [4] | outcome [5] | Potency [6] | outcome [7] | Potency [8] | Potency [9]

Clc1ccc(COC(Cn2ccnc2)c2ccc(Cl)cc2Cl)cc1 (configuration not stated)
inactive: outcome [1] | Potency [2] | outcome [3] | outcome [4] | outcome [5] | Potency [6] | outcome [7] | Potency [8]

O=C(Nc1ccc2[nH]ccc2c1)c1cc2cc(F)ccc2n1Cc1cccc(F)c1
inactive: outcome [1] | Potency [2] | outcome [3] | outcome [4] | outcome [5] | Potency [6] | outcome [7] | Potency [8]

BrC(Br)C(Br)(Br)Br
inactive: outcome [1] | Potency [2] | outcome [3] | outcome [4] | outcome [5] | Potency [6] | outcome [7] | Potency [8] | Potency [9]

CC[C@H]1C[C@@H]2C[C@H]3c4[nH]c5ccc(OC)cc5c4CCN(C2)[C@@H]13
inactive: outcome [1] | Potency [2] | outcome [3] | outcome [4] | outcome [5] | Potency [6] | outcome [7] | Potency [8]

ClC(Cl)=C(Cl)Cl
inactive: outcome [1] | Potency [2] | outcome [3] | outcome [4] | outcome [5] | Potency [6] | outcome [7] | Potency [8]

CC(=O)OC1(c2ccccc2)CCN(CCc2ccccc2)CC1
inactive: outcome [1] | Potency [2] | outcome [3] | outcome [4] | outcome [5] | Potency [6] | outcome [7] | Potency [8]

Clc1ccc(-c2ccc(Cl)c(Cl)c2Cl)c(Cl)c1Cl
inactive: outcome [1] | Potency [2] | outcome [3] | outcome [4] | outcome [5] | Potency [6] | outcome [7] | Potency [8]

Oc1ccc(C(c2ccc(O)cc2)(C(F)(F)F)C(F)(F)F)cc1
inactive: outcome [1] | Potency [2] | outcome [3] | outcome [4] | outcome [5] | Potency [6] | outcome [7] | Potency [8]

CCOC(=O)CC(=O)CCl
inactive: outcome [1] | Potency [2] | outcome [3] | outcome [4] | outcome [5] | Potency [6] | outcome [7] | Potency [8] | Potency [9]

c1ccc2c(c1)OCC(C1=NCCN1)O2 (configuration not stated)
inactive: outcome [1] | Potency [2] | outcome [3] | outcome [4] | outcome [5] | Potency [6] | outcome [7] | Potency [8]

O=C(O)COc1nc(Cl)c(Cl)cc1Cl
inactive: outcome [1] | Potency [2] | outcome [3] | outcome [4] | outcome [5] | Potency [6] | outcome [7] | Potency [8] | Potency [9]

c1ccc2c(c1)[nH]c1cnccc12
inactive: outcome [1] | Potency [2] | outcome [3] | outcome [4] | outcome [5] | Potency [6] | outcome [7]

ClC1=C(Cl)C2(Cl)C3C(Cl)C=CC3C1(Cl)C2(Cl)Cl (configuration not stated)
inactive: outcome [1] | Potency [2] | outcome [3] | outcome [4] | outcome [5] | Potency [6] | outcome [7] | Potency [8]

O=CC(Br)(Br)Br
inactive: outcome [1] | Potency [2] | outcome [3] | outcome [4] | outcome [5] | Potency [6] | outcome [7] | Potency [8]

O=C(CCl)Nc1ccccc1
inactive: outcome [1] | Potency [2] | outcome [3] | outcome [4] | outcome [5] | Potency [6] | outcome [7] | Potency [8]

BrCBr
inactive: outcome [1] | Potency [2] | outcome [3] | outcome [4] | outcome [5] | Potency [6] | outcome [7] | Potency [8] | Potency [9]

COC(=O)N(C(=O)N1CO[C@@]2(C(=O)OC)Cc3cc(Cl)ccc3C2=N1)c1ccc(OC(F)(F)F)cc1
inactive: outcome [1] | Potency [2] | outcome [3] | outcome [4] | outcome [5] | Potency [6] | outcome [7] | Potency [8]

CCOCn1c(-c2ccc(Cl)cc2)c(C#N)c(Br)c1C(F)(F)F
inactive: outcome [1] | Potency [2] | outcome [3] | outcome [4] | outcome [5] | Potency [6] | outcome [7] | Potency [8] | Potency [9]

Oc1ccc(C2(c3ccc(O)cc3)CCCCC2)cc1
inactive: outcome [1] | Potency [2] | outcome [3] | outcome [4] | outcome [5] | Potency [6] | outcome [7] | Potency [8]

FC(Cl)(Cl)Cl
inactive: outcome [1] | Potency [2] | outcome [3] | outcome [4] | outcome [5] | Potency [6] | outcome [7] | Potency [8] | Potency [9]

CCCCCCCCCCCCCCC(Br)C(=O)O (configuration not stated)
inactive: outcome [1] | Potency [2] | outcome [3] | outcome [4] | outcome [5] | Potency [6] | outcome [7] | Potency [8]

O=c1[nH]c2ccccc2n1C1CCN(CCCC(c2ccc(F)cc2)c2ccc(F)cc2)CC1
inactive: outcome [1] | Potency [2] | outcome [3] | outcome [4] | outcome [5] | Potency [6] | outcome [7] | Potency [8]

C1CCC2CCCCC2C1 (configuration not stated)
inactive: outcome [1] | Potency [2] | outcome [3] | outcome [4] | outcome [5] | Potency [6] | outcome [7] | Potency [8] | Potency [9]

O=C1NCN(c2ccccc2)C12CCN(CC1COc3ccccc3O1)CC2 (configuration not stated)
inactive: outcome [1] | Potency [2] | outcome [3] | outcome [4] | outcome [5] | Potency [6] | outcome [7] | Potency [8]

Nc1ccc(Sc2ccc(N)cc2)cc1
inactive: outcome [1] | Potency [2] | outcome [3] | outcome [4] | outcome [5] | Potency [6] | outcome [7] | Potency [8] | Potency [9]

COc1cccc(C(=O)CCN[C@@H](C)[C@H](O)c2ccccc2)c1
inactive: outcome [1] | Potency [2] | outcome [3] | outcome [4] | outcome [5] | Potency [6] | outcome [7] | Potency [8] | Potency [9]

N#CCCC(Br)(C#N)CBr (configuration not stated)
inactive: outcome [1] | Potency [2] | outcome [3] | outcome [4] | outcome [5] | Potency [6] | outcome [7] | Potency [8] | Potency [9]

CC(C)[C@H](C(=O)O[C@H](C#N)c1cccc(Oc2ccccc2)c1)c1ccc(Cl)cc1
inactive: outcome [1] | Potency [2] | outcome [3] | outcome [4] | outcome [5] | Potency [6] | Potency [8]

Clc1ccc(C(c2ccc(Cl)cc2)C(Cl)(Cl)Cl)cc1
inactive: outcome [1] | Potency [2] | outcome [3] | outcome [4] | outcome [5] | Potency [6] | outcome [7] | Potency [8]
active: Potency [10] 43.6 µM

Oc1ccc2ccc3cccc4ccc1c2c34
active: Potency [2] 44.7 µM | Potency [6] 39.8 µM [fluorescent] | Potency [8] 35.5 µM [fluorescent]
inactive: outcome [1] | outcome [3] | outcome [4] | outcome [5] | outcome [7] | Potency [9]

O=[N+]([O-])O.O=[N+]([O-])O.[Cd]
active: Potency [9] 0.389 µM | Potency [10] 43.6 µM
inactive: outcome [1] | Potency [2] | outcome [3] | outcome [4] | outcome [5] | Potency [6] | outcome [7] | Potency [8]

O=c1ssc(Cl)c1Cl
inactive: outcome [1] | Potency [2] | outcome [3] | outcome [4] | outcome [5] | Potency [6] | outcome [7] | Potency [8] | Potency [9]
active: Potency [10] 43.6 µM

COc1ccc(/C(=C/C(=O)N2CCOCC2)c2ccc(Cl)cc2)cc1OC
inactive: outcome [1] | Potency [2] | outcome [3] | outcome [4] | outcome [5] | Potency [6] | outcome [7] | Potency [8] | Potency [9] | Potency [10]

Nc1ccccc1C(=O)Oc1ccc2ccccc2c1
inactive: outcome [1] | Potency [2] | outcome [3] | outcome [4] | outcome [5] | Potency [6] | outcome [7] | Potency [8] | Potency [9] | Potency [10]

— PubChem BioAssay (Tox21)
